# Hit rate of the full screen: of about 310,000 compounds, about 2,200 (0.71%) showed an effect of 50% or more. The effect is printed as a negative number. What follows is part of a selection rich in strong results, with near analogues and random picks from the rest.
# Target: human ether-à-go-go-related gene (hERG) potassium channel (human, UniProt Q12809)
# Test: primary screen, population patch clamp on CHO cells stably expressing hERG; higher = less effect of the substance
# Chain of human ether-à-go-go-related gene (hERG) potassium channel (Q12809 whole entry, looked up): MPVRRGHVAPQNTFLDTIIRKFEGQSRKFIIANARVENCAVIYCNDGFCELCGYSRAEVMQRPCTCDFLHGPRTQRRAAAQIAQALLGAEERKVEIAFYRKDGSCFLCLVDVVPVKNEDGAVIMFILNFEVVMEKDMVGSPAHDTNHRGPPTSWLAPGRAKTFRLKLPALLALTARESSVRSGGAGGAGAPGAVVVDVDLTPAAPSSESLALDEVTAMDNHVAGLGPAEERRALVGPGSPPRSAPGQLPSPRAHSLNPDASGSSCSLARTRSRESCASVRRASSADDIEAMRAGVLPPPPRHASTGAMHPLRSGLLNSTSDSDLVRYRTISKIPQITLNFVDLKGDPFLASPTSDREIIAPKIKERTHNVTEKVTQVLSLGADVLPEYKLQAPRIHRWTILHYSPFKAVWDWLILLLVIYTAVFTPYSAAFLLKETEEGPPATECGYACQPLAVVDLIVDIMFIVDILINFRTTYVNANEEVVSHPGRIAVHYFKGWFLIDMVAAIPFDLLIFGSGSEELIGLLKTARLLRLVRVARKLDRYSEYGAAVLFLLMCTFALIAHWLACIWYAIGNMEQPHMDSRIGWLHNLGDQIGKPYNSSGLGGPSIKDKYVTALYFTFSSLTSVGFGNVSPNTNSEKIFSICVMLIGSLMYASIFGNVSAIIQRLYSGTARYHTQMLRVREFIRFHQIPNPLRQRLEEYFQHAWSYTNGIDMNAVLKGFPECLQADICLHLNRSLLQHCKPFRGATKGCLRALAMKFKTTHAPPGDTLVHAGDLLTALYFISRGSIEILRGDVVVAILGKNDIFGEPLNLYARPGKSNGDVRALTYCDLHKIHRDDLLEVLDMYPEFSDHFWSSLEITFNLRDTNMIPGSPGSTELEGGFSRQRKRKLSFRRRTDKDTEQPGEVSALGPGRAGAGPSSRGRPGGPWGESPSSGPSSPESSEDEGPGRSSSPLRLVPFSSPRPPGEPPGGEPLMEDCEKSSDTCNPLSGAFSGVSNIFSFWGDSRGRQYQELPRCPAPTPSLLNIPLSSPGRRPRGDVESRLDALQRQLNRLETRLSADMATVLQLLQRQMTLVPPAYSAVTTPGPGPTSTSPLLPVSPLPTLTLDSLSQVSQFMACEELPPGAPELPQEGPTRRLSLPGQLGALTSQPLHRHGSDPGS
row,SMILES,"hERG current change (%, negative = inhibition) at 1uM [%]"
1,COc1ccc(N2CCN(CCCNC(=O)c3ccc(CS(=O)(=O)c4ccc(OC)cc4)o3)CC2)cc1,-43.1
2,O=c1cc(-c2ccccc2)oc2ccc(O)cc12,4.17
3,COc1ccc(NC(C)=O)cc1S(=O)(=O)N1CCN(C/C=C/c2ccccc2)CC1,-48.1
4,CSc1ccc(C(=O)C2CCCN(Cc3cccnc3)C2)cc1 (stereo not drawn),-4.37
5,CNC(=O)NC(=O)CSc1nnc(C(F)(F)F)n1C,8.32
6,CC(C)Cn1c(N)c(C(=O)NCCN2CCOCC2)c2nc3ccccc3nc21,-71.5
7,CCCCNc1nc2ccccc2n1CC(=O)N1CCc2ccccc2C1,-6.59
8,CCN(CC)C(=O)CC(c1ccc2c(c1)OCO2)c1c(O)cc(OC)cc1OC (stereo not drawn),5.47
9,COc1ccc2c(ccc[n+]2CC(=O)c2ccc(C)cc2)c1.[Br-],8.14
10,CC(C)c1c(C(=O)N/N=C/c2ccccc2C(=O)O)nnn1-c1nonc1N,7.36
11,O=C(/C=C/c1ccc(F)cc1)Nc1cc(S(=O)(=O)N2CCOCC2)ccc1N1CCCC1,-60.3
12,Cc1ccc(N2CC(C(=O)Nc3ccccc3C(=O)NC3CCCCC3)CC2=O)cc1 (stereo not drawn),5.42
13,CCCCCCOc1ccc(CN2CCN(C)CC2)cc1,-0.56
14,O=C(COC(=O)CC(c1ccccc1)c1ccccc1)Nc1ccc(F)c(F)c1,1.93
15,COc1ccc(CCNC(=O)C2CCCN(Cc3nc(-c4cccc(Cl)c4)oc3C)C2)cc1OC (stereo not drawn),-76.7
16,CN1C(C(=O)NCc2ccc(OC(F)(F)F)cc2)CC2Cn3c(nc4ccccc43)C21 (stereo not drawn),-74.9
17,C=CCc1ccc(OCC(O)CN2CCN(c3ccccc3OC)CC2)c(OC)c1.Cl (stereo not drawn),8.86
18,O=C(NCCN1CCN(S(=O)(=O)c2ccc([N+](=O)[O-])cc2)CC1)C(=O)Nc1ccccc1,2.87
19,CN1C(=O)C(Cc2cccs2)C(=O)N(C)C1=O,15.2
20,CC(=O)Nc1ccc(Nc2c3c4c(cccc4n(C)c2=O)C(=O)c2ccccc2-3)cc1,10.6
21,CCN1CCCC1Cn1cnc2c([nH]c3ccc(OC)cc32)c1=O (stereo not drawn),-58.5
22,Cc1ccc(NC(=O)CN2CCC(NC(=O)c3cccc(F)c3)CC2)cc1C,-13.4

row,SMILES,"hERG current change (%, negative = inhibition) at 1uM [%]"
1,CCN1C(=O)N(CC)C2NC(=S)NC21 (stereo not drawn),7.44
2,Cc1cnc(CN(C)C(=O)CC2C(=O)NCCN2Cc2cccc(F)c2F)[nH]1 (stereo not drawn),11.2
3,OCCC1CN(C2CCC2)CCN1Cc1ccc(F)c(F)c1 (stereo not drawn),12.1
4,C=CCc1ccc(OCC(O)CN2CCN(c3ccccc3)CC2)c(OC)c1.Cl (stereo not drawn),-33.7
5,O=C(NC1CCN(Cc2ccc(Cl)cc2Cl)CC1)c1ccccc1,-6.37
6,COCCNc1nc(SCC(=O)N2CCN(c3ccccc3)CC2)nc2ccccc12,-94.4
7,O=C(NCC1(N2CCCCC2)CCCCC1)c1cccc(NS(=O)(=O)c2ccccc2)c1,-34
8,CCN(CC)S(=O)(=O)c1ccc(C)c(NC(=O)CNCc2ccccc2OC)c1.O=C(O)C(=O)O,20.9
9,CC(=O)c1cccc(CN2CCC(n3nccc3NC(=O)c3ccc4c(c3)OCO4)CC2)c1,6.25
10,Cc1ccc(-c2nn3nnnc3c3ccccc23)cc1C,-5.22
11,O=C(Nc1ccnn1C1CCN(Cc2ccc(CO)o2)CC1)c1ccccc1Cl,6.94
12,Cc1cc(C[n+]2ccsc2N)c2ncccc2c1.[Br-],-20.1
13,Clc1cccc(OCc2nnc(-c3ccccc3Br)o2)c1,9.74
14,CCCS(=O)(=O)c1c(S(=O)(=O)CCC)c2cnccn2c1C(=O)c1ccc(CC)cc1,0.628
15,Cc1ccc2nc(-c3ccccc3)nc(SC(C)C(=O)NCc3cccs3)c2c1 (stereo not drawn),16.6
16,O=C(NCC1CCCO1)c1ccc2c(=O)n(CC3CCCO3)c(SCC(=O)N3CCCC3)nc2c1 (stereo not drawn),5.44
17,O=C(c1cc2ccccc2[nH]1)N(Cc1cccnc1)CC1CCCN(C2CCCCC2)C1 (stereo not drawn),-49.6
18,C=CCn1c(SCC(=O)N(C)C2CCS(=O)(=O)C2)nc2ccccc2c1=O (stereo not drawn),-36.1
19,Cl.OCCNc1nc(N2CCCCC2)nc2ccccc12,-18.4
20,Cc1cc(NC(=O)c2ccc(F)cc2)n(-c2ccccc2)n1,-75.3
21,O=C(NCCN1CCN(Cc2ccc([N+](=O)[O-])cc2)CC1)C(=O)Nc1ccccc1,-53.8
22,Cc1ccc(CC(=O)NC2CCN(Cc3ccccc3)CC2)cc1,7.9

row,SMILES,"hERG current change (%, negative = inhibition) at 1uM [%]"
1,Cl.O=C(NCCCn1ccnc1)c1ccc(N2CCCCCC2)c([N+](=O)[O-])c1,-51.6
2,CCCCn1c(=NC(=O)c2ccco2)c(C(=O)OCC)cc2c(=O)n3cccc(C)c3nc21,-16.5
3,O=C(Cn1c2c(sc1=O)C1c3ccccc3OCC1CS2)Nc1ccc(Cl)cc1 (stereo not drawn),9.64
4,CCCCOC(=O)C[N+](C)(C)CCOC1CC2CCC1(C)C2(C)C.[Br-] (stereo not drawn),-4.93
5,CCC(=O)c1ccc(OCC(O)Cn2nc(C)c(C(C)=O)c2C)cc1 (stereo not drawn),4.75
6,Cc1ccc(NC(=O)c2ccc(CSc3nnc(C)s3)cc2)c(C)c1,9.08
7,COc1ccc(NC(=O)CN2CCN(c3ccc(F)cc3)CC2)cc1Cl,13.2
8,OCC1(Cc2ccccc2)CCN(C2CCN(c3ccc(F)c(F)c3)CC2)CC1,-124
9,COc1ccc(CCN=Cc2c(C)[nH]n(-c3ccc([N+](=O)[O-])cc3)c2=O)cc1OC,7
10,CC1(C)CC(=O)C2=C(C1)NC(=S)C(C#N)C21CCCCC1 (stereo not drawn),10.1
11,CCOCCCN(C)C1CCN(C(=O)c2oc3ccccc3c2NC(=O)Cc2ccc(F)cc2)CC1,-85.2
12,Clc1nc(CN2CCCCC2)nc2sc3c(c12)CCCC3,7.88
13,CCCCn1cnc2c(c(-c3ccccc3)c(-c3ccccc3)n2Cc2ccco2)c1=N,-45.6
14,Cl.N=c1n(CCN2CCOCC2)c2ccccc2n1CC(O)COc1ccccc1 (stereo not drawn),-3.77
15,CCOC(=O)c1c(CSC(=N)N)n(-c2ccccc2)c2cc(Br)c(OC(C)=O)cc12,-57.4
16,C#CCNC(=O)C1=C[C@H](c2ccc3c(c2)OCO3)C[C@H](OCCCCO)O1,15
17,COc1ccc(NC(=O)NCCN2CCc3ccccc3C2)cc1,-1.55
18,CC(C)NC(=O)NS(=O)(=O)c1cnccc1NC1CC2CCC1C2 (stereo not drawn),9.06
19,CC(=O)c1cccc(OCC(O)CNCCc2ccc(Cl)cc2)c1 (stereo not drawn),10.6
20,CC(=O)c1ccc(S(=O)(=O)N2CCCC(N(C)CCc3ccccn3)C2)cc1 (stereo not drawn),-44.4
21,COc1ccccc1-n1c(O)c(/C=C2\C=Nc3ccccc32)c(=O)[nH]c1=O,11.9
22,N#CCCn1cc(C(=O)Nc2ccc([N+](=O)[O-])cc2)c(-c2ccccc2)n1,-67.8

row,SMILES,"hERG current change (%, negative = inhibition) at 1uM [%]"
1,CCn1ccnc1CN1CCC(n2nccc2NC(=O)CCc2ccccc2)CC1,15.9
2,Cc1ccc2nc(C)n(-c3ccc(F)cc3)c(=O)c2c1,19
3,Cc1ccnc(NS(=O)(=O)c2cccs2)c1,12.9
4,Nc1nc(CN2CCCCCC2)nc(Nc2ccccc2)n1,-31.9
5,Cc1cccc(CS(=O)(=O)Cc2ccc(C(=O)N3CCC4(CC3)OCCO4)o2)c1,10
6,CCc1ccccc1NC(=O)CN1CCN(C(=O)c2cccc(-n3cnnn3)c2)CC1,-5.51
7,CCOc1ccc(Br)cc1S(=O)(=O)NC1CC(C)(C)NC(C)(C)C1,17
8,NC(=O)CCCn1c(C(=O)c2ccc(Cl)cc2)c2ccc([N+](=O)[O-])cc2[n+]1[O-],-58.2
9,COc1ccc(C[C@H]2CN3C(=NC[C@H]3Cc3ccccc3)N2CCNC(=O)CCC2CCCCC2)cc1,-49.2
10,Cc1ccc(Cn2c(CN3CC(C)OC(C)C3)nc3c2c(=O)[nH]c(=O)n3C)cc1 (stereo not drawn),-3.88
11,CC(OC(=O)CCCC(=O)Nc1ccc(F)cc1)C(=O)c1ccccc1 (stereo not drawn),12.7
12,N#Cc1c(NC(=S)NC(=O)C2CCCC2)sc2c1CCCCC2,10.1
13,COc1ccc(/C=C2/C(=O)NC(=O)N(c3ccc(C)c(C)c3)C2=O)cc1CN1C(=O)c2ccccc2C1=O,-3.04
14,CCN(CC)c1ccc(NC(=O)c2cc(OC)cc(OC)c2)c(C)c1,-2.35
15,CC1CCN(CCCOc2ccc(OCc3ccccc3)cc2)CC1.O=C(O)C(=O)O,-14.1
16,CC1CN(c2nn3c(=O)c4ccccc4nc3c3ccccc23)CC(C)O1 (stereo not drawn),-0.465
17,O=C(COc1ccc2ccc(=O)oc2c1)NCCc1c[nH]c2ccc(F)cc12,12.5
18,O=C(CN1CCN(CCC(=O)Nc2ccccc2F)CC1)Nc1ccc(Cl)cc1,-84.3
19,Cc1ccc(N2CCN(c3ncccc3[N+](=O)[O-])CC2)c(C)c1,17.2
20,CC(CCc1ccc(O)cc1)NCCC(c1ccccc1)c1ccccc1 (stereo not drawn),-84.2
21,COc1ccc(C(C)=O)cc1COC(=O)c1cnc(C)cn1,17.6
